# Source: PubChem
# D1 antag = antagonists of human D1 dopamine receptor; P21728; HEK293 TREx D1 cells, calcium flux, dopamine EC80; stronger effect = lower value; AID 504652; 3.2% of 360,000 active; activity change, negative = inhibition, % at 10 µM; in the data active = activity change below about -30%; note: % is set by controls: 0 for no effect and ±100 for the full control effect
#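 HEK293 T-REx cells expressing inducible, force-coupled D1 receptor; no-wash Ca dye, 30–90 min RT. Cmpd → 180 s read at 1 Hz → EC80 DA → 180 s read.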
# DRD3 agonist = activates the human D3 dopamine receptor. D3R DiscoveRx beta-arrestin cells, luminescence, 90 min. max activation, %. 0.58% of 410,000 active. AID 652048; in the data active = max activation above about 30%; note: 0% is about no effect
# Target sequence (P35462 whole entry, looked up): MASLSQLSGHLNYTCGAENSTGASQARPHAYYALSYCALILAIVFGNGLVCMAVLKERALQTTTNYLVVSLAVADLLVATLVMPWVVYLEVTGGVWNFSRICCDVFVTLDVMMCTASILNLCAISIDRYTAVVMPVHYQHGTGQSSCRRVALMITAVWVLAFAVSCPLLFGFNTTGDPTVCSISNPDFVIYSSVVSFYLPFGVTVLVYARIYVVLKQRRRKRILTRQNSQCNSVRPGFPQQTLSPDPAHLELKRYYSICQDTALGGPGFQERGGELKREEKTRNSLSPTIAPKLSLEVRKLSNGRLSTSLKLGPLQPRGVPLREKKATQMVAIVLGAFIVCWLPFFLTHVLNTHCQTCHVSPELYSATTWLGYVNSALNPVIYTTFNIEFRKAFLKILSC
#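 Agonist mode: compounds and dopamine controls were applied to plated cells for 90 min at 37 degrees C after an overnight attachment at 1500 cells/well. Luminescent read-out followed 30 - 60 minutes at room temperature with DiscoveRx detection reagent.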
# D3 antag = antagonists of human D3 dopamine receptor; P35462; D3R cells, DiscoveRx beta-arrestin luminescence, antagonist mode; stronger effect = lower value; max response, negative = inhibition, %; 2.5% of 360,000 active; in the data active = max response below about -50%; inconclusive = no clear call, values can overlap the other calls; note: % is set by controls: 0 for no effect and ±100 for the full control effect
#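 Cells expressing the human receptor were seeded at 1500 cells/well, incubated overnight at 37 degrees C in 5% CO2, then exposed to library compounds with dopamine controls for 90 minutes at 37 degrees C before luminescent detection.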
# D1 potentiator = enhances dopamine response at the human D1 receptor; P21728; HEK293 TREx D1 cells, calcium flux, dopamine EC20 potentiation; potentiation, % at 10 µM; 0.036% of 360,000 active; in the data active = potentiation above about 30%; note: 0% is about no effect
# BCR signal inh = blocks chronic active B-cell receptor signaling; 0.05% of 340,000 active; Potency, µM (doses to about 46.1 µM), for the others: top-dose activity change, negative = inhibition, usual class: inhibitors; ABC-DLBCL IkBa-CBG/CBR reporter, luminescence ratio, 4 h; active = well fitted inhibition curve with a large enough effect in the signal ratio, with a control signal flat, not every such curve was filed as active; inconclusive = small, poorly fitted or top-dose-only effect, or effect the other way, or a change in a side signal; the % refers to the signal ratio;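 note: potency is the fitted concentration of half-maximal effect; plate controls were basal doxycycline-induced cells for no effect and cells given 10 µM MG132 for full effect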
#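 Cell line TMD8 (human ABC DLBCL), stably expressing tet-inducible CBG68-IkBa fusion and CBR; IMDM/0.5% FBS; cpd up to 46 uM; dox induction, 4 h, 37C/5% CO2; dual luminescence; green/red ratio; MG132 control.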
# D1 ag = agonists of human D1 dopamine receptor; P21728; HEK293 T-REx D1 cells, calcium flux, agonist mode; activation, % at 2 µM; 1% of 360,000 active; in the data active = activation above about 30%; note: 0% is about no effect
#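 Inducible HEK293 T-REx D1 cells, force-coupled to calcium signalling, were plated at 4000 cells/well with tetracycline and held overnight at 30 C. After no-wash calcium dye loading, compound-evoked calcium rise over 180 s flagged agonists.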
# * = called active by the depositor; ? = inconclusive; . = no result given. Shown are actives, neighbours in structure and some others; about 6% of the full set was active somewhere.
SMILES,D1 antag,DRD3 agonist,D3 antag,D1 potentiator,BCR signal inh,D1 ag
Cc1cc(N2CCN(C)CC2)nc2ccc(NC(=O)Nc3cccc(Cl)c3)cc12,-12.8,-22.2,.,-7.8,.,16.4
COc1ccccc1NC(=O)CCn1cnc2ccccc2c1=O,18.4,9.2,.,7.3,3.3%,1.9
COc1ccc(-c2cc(=O)oc3c4c(ccc23)OCN(Cc2ccccc2)C4)cc1,-25.5,-2.3,.,-2.5,.,13.5
Cc1ccccc1S(=O)(=O)Cc1ccc(C(=O)NCc2ccccc2Cl)o1,-1.1,-2.8,.,-4.3,.,14.1
COc1ccccc1C(=O)NC1CC2CCCC(C1)N2Cc1ccccc1 (centres undefined),.,3.7,-111.6*,.,.,.
CC(NC(=O)C1CCN(S(=O)(=O)c2ccc(F)cc2)CC1)c1ccccc1 (centres undefined),2.7,-16.6,.,-2.0,.,9.2
Cc1cc(N2CCN(S(=O)(=O)c3ccccc3)CC2)c2ccccc2n1,-35.3*,1.6,4.2,-3.1,-8.0%,11.2
CC(=O)N1c2ccc(S(=O)(=O)N3CCC(C(=O)NC4CCC(C)CC4)CC3)cc2CC1C (centres undefined),-21.6,30.0*,1.7,-3.7,7.7%,-0.2
Cc1ccc(S(=O)(=O)Nc2cccc3cccnc23)cc1,-24.0,-11.7,-80.6*,-6.8,?,0.3
OCCO[C@@H]1[C@@H](O)[C@H](O)[C@@H](CO)O[C@@H]1O,.,7.4,.,.,.,.
CC1CCN(C(=O)c2[nH]cnc2C(=O)Nc2ccc(Cl)cc2)CC1,.,45.4*,8.9,-1.7,-1.1%,-2.3
CC1CCN(C(=O)c2[nH]cnc2C(=O)NCc2ccccc2)CC1,-10.2,-9.2,3.8,3.8,-0.3%,-0.2
CC(=O)n1cc(N(C(=O)CCl)c2ccc(C)cc2)c2ccccc21,-9.5,-10.9,-67.0*,-4.8,?,3.8
CN1CCN(C(=O)c2cc3c(c(-c4cccc(Br)c4)n2)[C@H](CCO)N(S(=O)C(C)(C)C)C3)CC1 (some centres undefined),.,-13.9,-50.2*,.,.,.
Cc1cccc(N2CCN(C(=O)Cn3ncc4c5ccccc5n(C)c4c3=O)CC2)c1C,0.6,1.0,.,-2.0,.,-1.1
COc1ccc(OC)c(CNc2ncnc3c2nc2n3CCCC2)c1,-13.9,2.6,.,-1.9,.,-0.1
Cc1ccc(C(NC(=O)C2CCN(CCCOc3ccccc3)CC2)c2ccccn2)cc1 (centres undefined),.,-12.2,-114.9*,.,.,.
CCCCCCc1cc2cc(-c3nnc(-c4cc(OC)c(OC)c(OC)c4)o3)c(=O)oc2cc1O,4.3,3.5,17.0,5.5,2.3%,-0.4
COc1ccc(N2C(=O)N3[C@H](c4cccc(C)c4)[C@@H]4C(=O)N(Cc5ccccc5)C(=O)[C@@H]4[C@]3(Cc3ccccc3)C2=O)cc1,-4.5,30.5*,-5.7,-0.1,?,6.7
Cc1ccc(NC(=O)CSCC(=O)Nc2cc(C(F)(F)F)ccc2N2CCOCC2)cc1,-34.1*,4.9,8.3,-2.4,?,0.8
O=C(COc1ccccc1)OCc1cc(=O)n2nc(C3CC3)sc2n1,-4.3,74.2*,.,-7.3,.,2.5
CCCCCCCCNS(=O)(=O)CCNCc1ccco1,.,37.2*,-4.7,.,.,.
CC1CCN(CC(O)COc2cccc(F)c2)CC1 (centres undefined),-8.5,-21.6,-57.1*,.,5.2%,3.1
COc1c(OC(C)=O)ccc(/C=C/c2ccc3cccc(OC)c3n2)c1[N+](=O)[O-],-19.9,-7.2,-20.8,-7.9,?,0.1
OC(CNCC1CCCO1)Cn1c2ccc(Cl)cc2c2cc(Cl)ccc21 (centres undefined),-32.1*,-1.7,4.1,-13.1,0.4%,28.4
SMILES,D1 antag,DRD3 agonist,D3 antag,D1 potentiator,BCR signal inh,D1 ag
CC(C)(C)N(NC(=O)Nc1ccc(Cl)c(Cl)c1)C(=O)c1ccccc1,-27.1,0.6,3.3,-0.9,?,33.4*
N#Cc1ccc(OC(=O)c2cc(-c3ccc(Cl)cc3)on2)cc1,-38.0*,-8.4,.,-0.3,.,2.7
O=C(Nc1ccc(O)c2c(=O)cc(-c3ccccc3Cl)oc12)c1ccc(Cl)c(Cl)c1,3.5,-27.9,-83.4*,-8.8,-0.1%,0.5
O=C(CCc1ccccc1)Nc1ccccc1[N+](=O)[O-],-36.1*,3.4,17.6,-8.7,-19.4%,-0.5
Cc1ccc(Cl)cc1NC(=S)N(CCCN1CCOCC1)Cc1ccccn1,-74.4*,-10.2,13.1,0.0,-6.9%,0.1
COCCNC(=O)C1(C)CCCN(C(=O)c2ccccc2OC)C1 (centres undefined),.,-12.6,-8.5,.,.,.
CC(=Nc1ccc(O)cc1)c1sc2ccccc2c1O,0.3,-0.3,-8.5,1.1,-16.4%,53.3*
COc1ccc(Cl)cc1NC(=O)C1CCCN(c2ncnc3onc(C)c23)C1 (centres undefined),0.4,7.8,.,-4.2,.,8.3
CCCCCCn1c2c(c(=N)c3c1CCC3)CCC2,13.8,-6.3,-18.8,3.6,1.7%,-2.3
FC(F)(F)c1cnc(NNC(=S)Nc2cccnc2)c(Cl)c1,0.6,-10.6,-66.6*,0.6,-5.1%,3.0
Cc1ccc(Nc2c(-c3ccco3)nc3ccc(C)cn23)cc1,5.5,5.5,.,0.5,.,-0.8
CCn1c(Cc2ccccc2)n[nH]c1=S,6.0,5.8,6.7,-2.5,?,2.4
CSc1ccc(CCNC(=O)CN2C(=O)COc3ccc(S(=O)(=O)N4CCCC4)cc32)cc1,-1.7,-4.8,.,-4.1,.,4.3
Cc1ccc(C(=O)NNc2cc(N3CCCC3)nc(N3CCCC3)n2)cc1,.,-9.2,-52.3*,.,8.3%,.
O=C(COC(=O)c1cnccn1)c1ccc(C2CCCCC2)cc1,-6.0,3.9,-12.9,9.1,-5.4%,3.1
COc1cc([N+](=O)[O-])ccc1NC(=O)Nc1ccc2c(c1)OCCO2,6.7,-13.7,-14.2,-7.0,?,1.3
Cc1cccc(N2CCN(C(=O)c3cc4c(=O)n(C)c5ccccc5c4n3C)CC2)c1C,-0.1,-9.0,0.0,2.9,?,2.9
Cc1ccc(S(=O)(=O)NNC(=O)c2ccccc2-n2cccc2)cc1,-0.5,-1.4,-21.1,0.8,7.6%,9.0
C=C[C@]1(C)C[C@@H](OC(=O)CSCCN(CC)CC)[C@]2(C)[C@H](C)CC[C@]3(CCC(=O)[C@H]32)[C@@H](C)[C@@H]1O,.,-24.5,.,.,.,.
COc1ccc(-c2cc3ccc(OC(C)C(=O)O)cc3oc2=O)cc1 (centres undefined),-30.5*,2.0,4.4,-6.0,6.6%,4.1
O=C(NCCc1cccs1)C1CC(c2cccc(F)c2)=NO1 (centres undefined),-6.6,6.7,1.6,-6.0,?,40.2*
O=C1NC(=O)/C(=C\c2ccccc2Oc2ccc(F)c(F)c2)S1,-34.3*,-0.2,-5.0,-1.8,5.6%,7.8
CC(C)(C)c1ccc(C(=O)N2CCC2(C)C(=O)NCCC#N)cc1 (centres undefined),.,14.0,23.5,.,.,.
COc1ccc(NC(=O)CCc2nc3cccnc3n2-c2ccccc2)cc1Cl,16.4,-16.1,.,-0.6,.,0.6
CSc1ccc(CN2CCC2(C)C(=O)NCc2cccs2)cc1 (centres undefined),.,-1.4,0.0,.,.,.
COc1ccccc1Cc1c(-c2ccc(F)cc2)nc2cc(C)c(Br)c(C)n12,.,-5.8,-21.8,.,.,.
